PME-1 primary = blocks human protein phosphatase methylesterase 1. recombinant PME-1, FP-Rh probe fluorescence polarization. inhibition, % at 5.9 µM. 320,000 compounds, 0.53% hits. AID 2130;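 active means inhibition above the campaign mean of all compounds plus 3 SD, cut at about 26% in these data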;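 further: competitive labeling of PME-1 active site by serine hydrolase directed probe; 0% = PME-1 with DMSO and 100% = wells lacking PME-1 enzyme; inhibitors block probe labeling so polarization falls and inhibition rises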
PAD4 FP inh = blocks human protein arginine deiminase 4; AID 485272; Q9UM07; inhibition, % at 6.36 µM; recombinant PAD4, RCA probe fluorescence polarization; 330,000 compounds, 0.41% hits;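 active means percent inhibition above a cutoff equal to the mean of all tested compounds plus 3 SD, cut at about 15% in these data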;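 further: 0% = PAD4 with RCA probe and DMSO and 100% = probe without PAD4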
Target sequence (Q9UM07 whole entry, looked up): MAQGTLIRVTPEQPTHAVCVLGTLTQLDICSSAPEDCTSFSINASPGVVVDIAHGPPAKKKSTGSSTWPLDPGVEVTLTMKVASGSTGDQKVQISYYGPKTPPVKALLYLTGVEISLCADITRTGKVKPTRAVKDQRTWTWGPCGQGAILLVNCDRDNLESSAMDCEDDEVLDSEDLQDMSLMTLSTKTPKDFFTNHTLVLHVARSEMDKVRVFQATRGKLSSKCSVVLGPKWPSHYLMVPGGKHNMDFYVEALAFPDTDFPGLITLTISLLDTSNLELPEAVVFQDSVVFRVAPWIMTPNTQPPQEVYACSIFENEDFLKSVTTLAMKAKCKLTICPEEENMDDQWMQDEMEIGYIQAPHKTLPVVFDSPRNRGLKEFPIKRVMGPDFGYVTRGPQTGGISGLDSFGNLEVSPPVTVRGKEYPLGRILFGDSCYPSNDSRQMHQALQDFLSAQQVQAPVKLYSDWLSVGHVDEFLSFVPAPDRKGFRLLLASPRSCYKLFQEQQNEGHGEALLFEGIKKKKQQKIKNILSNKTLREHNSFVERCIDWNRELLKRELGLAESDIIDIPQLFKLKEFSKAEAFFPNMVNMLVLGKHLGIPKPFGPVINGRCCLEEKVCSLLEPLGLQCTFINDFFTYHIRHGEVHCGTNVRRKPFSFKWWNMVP
LYPLA1 counter = LYPLA1 (human) inhibition in PME1 counter-screen. recombinant LYPLA1, FP-Rh probe fluorescence polarization. inhibition, % at 5.9 µM. 320,000 compounds, 0.16% hits;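 active means inhibition above the mean of all tested compounds plus 3 SD, set per campaign, cut at about 14% in these data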;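 further: inhibitors block serine hydrolase probe labeling of LYPLA1 so polarization falls; 0% = enzyme with DMSO and 100% = wells lacking LYPLA1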
Fam108B inh = blocks mouse Fam108B hydrolase in RBBP9 counter-screen; recombinant Fam108B, FP-Rh probe fluorescence polarization; inhibition, % at 9.51 µM; 300,000 compounds, 0.33% hits;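 active means inhibition above the screen mean inhibition plus 3 SD, computed separately per campaign, cut at about 18% in these data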;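 further: inhibitors lower polarization as less probe binds the enzyme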
GSTO1 counter = GSTO1 inhibition, counter-screen for RBBP9 inhibitors. recombinant GSTO1, activity-based probe fluorescence polarization. inhibition, % at 5.96 µM. 300,000 compounds, 1.1% hits;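 active means inhibition above the campaign mean inhibition plus 3 SD, cut at about 35% in these data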;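 further: 0% = GSTO1-1 with DMSO and 100% = wells lacking GSTO1-1 enzyme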
LYPLA2 inh = counter-screen for PME1 inhibitors: inhibitors of human LYPLA2. O95372. recombinant LYPLA2, FP-Rh probe fluorescence polarization. inhibition, % at 5.9 µM. 320,000 compounds, 0.38% hits. AID 2177;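 active means inhibition above the screen-wide mean plus 3 SD, limit set per campaign, cut at about 26% in these data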;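 further: 0% = LYPLA2 with DMSO and 100% = wells lacking LYPLA2 enzyme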
GSTO1 confirm = GSTO1 (human) inhibition, confirmation | shares compounds with GSTO1 counter | recombinant GSTO1, probe fluorescence polarization | inhibition, % at 5.96 µM | 2,400 compounds, 54% hits;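 active means inhibition above the primary screen's cutoff, its mean inhibition plus 3 SD, cut at about 35% in these data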;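 further: loss of polarization as inhibitors block binding of rhodamine sulfonate ester activity probe; 0% = GSTO1 with DMSO and 100% = wells lacking GSTO1 enzyme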
* hit, by the source's call; x = not tested or not shown. The list is not random: actives were taken first. Their share in the collection is about 1.8%.

SMILES | PME-1 primary | PAD4 FP inh | LYPLA1 counter | Fam108B inh | GSTO1 counter | LYPLA2 inh | GSTO1 confirm
COc1ccccc1N(O)C1CC(=O)N(c2ccc(Br)cc2)C1=O (configuration not stated) | 11 | -7 | 2 | 15 | 51* | 1 | 12
COc1ccccc1/C=C/CN1CCC(Oc2ccc(C(=O)N3CCCC3)cc2)CC1 | -1 | -2 | 3 | 3 | 9 | 17 | x
O=C(N/N=C/c1cccc(F)c1)c1cc(-c2ccco2)nc2ccccc12 | 1 | 1 | -17 | 8 | 41* | -11 | 25
CC1(C)CNc2cc(N)ccc2S1 | 6 | 3 | 0 | 2 | 39* | 7 | 28
Oc1ccc(O)c(-c2cnns2)c1 | 1 | 0 | -7 | 2 | 89* | -3 | -5
COc1ccc(Cl)cc1S(=O)(=O)NCc1ccncc1 | -2 | 0 | 3 | -2 | -5 | -1 | x
CC(C)CC(NS(=O)(=O)c1cccc(C(=O)O)c1)C(=O)O (configuration not stated) | -3 | 3 | 4 | -5 | 51* | 5 | 3
COc1cc(OC)c2c(c1)OC(c1ccc(OC)c(OC)c1)C(O)C2=O (configuration not stated) | -3 | 1 | -1 | 3 | 7 | -3 | x
Clc1ncccc1-c1nnn(-c2ccccc2)n1 | -2 | -3 | -1 | 2 | 58* | 4 | 4
O=C(NCC1CCCN1S(=O)(=O)c1cccs1)c1ccccc1F (configuration not stated) | 2 | 4 | 1 | 1 | 3 | 1 | x
O=C(CSc1nnc(CNc2ccccc2)o1)c1ccc2c(c1)OCCO2 | 4 | 1 | 2 | -2 | 40* | 2 | 30
O=[N+]([O-])c1ccccc1Nc1cccnc1 | 5 | 0 | -4 | 1 | 0 | -3 | x
O=C(O)c1cccc(N2C(=O)c3cc([N+](=O)[O-])cc4cc([N+](=O)[O-])cc(c34)C2=O)c1 | 8 | 42* | -1 | 15 | 71* | 3 | 40*
COCCN1C=C2C(=O)C(C)(OC(=O)C3CCCC3)C(=O)C(c3ccccc3)=C2C=C1CCCC(=O)OC (configuration not stated) | 8 | -6 | -3 | 3 | 45* | -4 | 26
O=C(O)c1cn(Cc2cccnc2)c(=O)c2ccccc12 | -1 | 4 | 0 | 0 | 5 | 8 | x
CCOC(=O)C1CCN(C(=O)c2c(C)oc3c2C(=O)c2ccccc2C3=O)CC1 | 2 | 3 | -2 | 5 | 44* | 5 | 48*
CC(C)(C)C1CCc2onc(C(=O)Nc3ccc4c(c3)OCO4)c2C1 (configuration not stated) | -4 | 1 | 5 | -2 | 5 | 8 | x
CCOC(=O)c1c(NC(=O)C2CCCCC2C(=O)O)sc2c1CCCCC2 (configuration not stated) | -1 | 1 | -1 | 1 | 54* | -5 | 47*
Cn1cnc(S(=O)(=O)Nc2ccc(Cl)c(C(F)(F)F)c2)c1 | -3 | 0 | 2 | 2 | 17 | -4 | x
CCCCn1c(SCC(=O)N2CCCC2)nc2cc(S(N)(=O)=O)ccc21 | 1 | 3 | 3 | 0 | 7 | 1 | x
Cc1cc(C)c(S(=O)(=O)NCc2cn3ccccc3n2)c(C)c1 | 8 | -1 | 1 | 2 | 39* | 0 | 8
Cc1ccc(C)c(OCCC(=O)OCC(=O)Nc2ccc(Cl)cn2)c1 | -3 | 0 | -1 | 0 | -4 | 5 | x
O=C1NC(=O)/C(=C/c2cccc3ccccc23)S1 | -6 | 3 | -2 | -5 | -29 | 5 | x
O=C(OCC(=O)N1CCCCC1)c1cc(NS(=O)(=O)c2ccc(Cl)c([N+](=O)[O-])c2)ccc1O | -8 | -6 | -2 | 4 | 51* | 3 | 56*
COc1ccc(C(=O)NCC(=O)OCC(=O)Nc2ncc(Cl)cc2Cl)cc1[N+](=O)[O-] | 7 | 0 | -4 | x | x | 0 | x
SMILES | PME-1 primary | PAD4 FP inh | LYPLA1 counter | Fam108B inh | GSTO1 counter | LYPLA2 inh | GSTO1 confirm
CCOC(=O)C1=C(Cc2ccc(F)cc2)C(=O)c2ccccc2C1=O | 4 | -37 | -2 | 7 | 38* | 4 | 4
CC(C)(CO)NCc1c(OCc2ccc(Cl)cc2)ccc2ccccc12 | -1 | -3 | -1 | -1 | 8 | -7 | x
Cc1nc(-c2ccc(O)c(O)c2)cs1 | -10 | 5 | 1 | 14 | 42* | 7 | 7
O=C(CCl)N1N=C(c2ccco2)CC1c1ccco1 (configuration not stated) | 1 | 0 | 4 | -2 | 90* | 9 | 97*
COc1ccc(-n2nc3c(c2NC(=O)CCl)CSC3)cc1 | -1 | -2 | 2 | -4 | 88* | 0 | 92*
Cc1ccccc1/C=N/Nc1ccnc2cc(Cl)ccc12 | 11 | -8 | -3 | 4 | 2 | -5 | x
Nc1c(N)c2ccccc2oc1=O | -1 | 0 | -2 | 4 | 10 | -1 | x
COc1ccc(NC(=O)C(OC(=O)c2ccc([N+](=O)[O-])o2)c2ccccc2)cc1Cl (configuration not stated) | -3 | -12 | -1 | 8 | 50* | -6 | 10
NS(=O)(=O)c1ccc(NC(=O)Cc2c(F)cccc2Cl)cc1 | 0 | -2 | -1 | 3 | -5 | -4 | x
CC(=O)Nc1nc2cc3c(cc2s1)OCO3 | 1 | 2 | 0 | 1 | -6 | 2 | x
O=S1(=O)CCO[C@H]2Cc3ccccc3[C@H]2N1Cc1ccc(Cl)cc1 | 11 | 0 | -5 | 2 | 38* | -3 | 6
COC1(OC)N=C(N)C2(C#N)C(c3cccc(Oc4ccccc4)c3)C12C#N (configuration not stated) | -5 | -1 | -2 | 2 | 65* | 0 | 30
CCC(=O)NC(=S)Nc1ccc(NC(=O)c2ccccc2[N+](=O)[O-])cc1 | -1 | -5 | 0 | 7 | -5 | 14 | x
COc1ccc(S(=O)(=O)N(C(=O)c2ccco2)c2cc3sc(=O)oc3c3ccccc23)cc1 | 12 | 9 | 1 | 7 | 64* | 6 | 19
CC(=O)c1cccc(-c2ccc3c(=O)[nH]c(Nc4ccccc4)cc3c2)c1 | 21 | -7 | -5 | 16 | 49* | -7 | 12
COC(=O)CCC(=O)OC1(C)C(=O)C2=CN(CCN3CCOCC3)C(c3ccc(OC)cc3)=CC2=C(Br)C1=O (configuration not stated) | -1 | 0 | 3 | 6 | 56* | 9 | 65*
COC(=O)c1ccccc1NCc1cc(=O)oc2cc(O)c(O)cc12 | -8 | 9 | -5 | 3 | 43* | 4 | 10
O=C(Nn1cnc2ccccc2c1=O)c1ccccc1Cl | 5 | -3 | 0 | -2 | 1 | 3 | x

From PubChem BioAssay
